MITF primary: MITF inhibitors, primary screen, biochemical, AlphaScreen, human | actives 0.91% (n = 650,000) | inhibition, % at 2.6 µM | AlphaScreen MITF homodimerization, bead proximity signal | Microphthalmia-associated transcription factor (Homo sapiens), O75030 | AID 1259374, 2018; in the data active = inhibition above about 50%
FBW7 act: FBW7 E3 ligase activators, primary screen, biochemical, AlphaScreen, human; F-box/WD repeat-containing protein 7 (Homo sapiens), Q969H0; AlphaScreen FBW7–phospho-cyclin E peptide binding, activator screen; normalized activity (activation), % at 26.1 µM; actives 0.13% (n = 650,000); AID 1259310, 2017; in the data active = normalized activity above about 1.9%;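 also: purified mutant Fbw7 with reduced substrate affinity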
GPR151 ag: activators of human GPR151, primary screen, cell-based, PathHunter beta-arrestin, luminescence; G-protein coupled receptor 151 (Homo sapiens), Q8TDV0; PathHunter beta-arrestin GPR151 cells; activation, % at 11.2 µM; actives 1% (n = 650,000); AID 1508602, 2020; in the data active = activation above about 4.9%
TEAD-YAP block: TEAD-YAP interaction inhibition, primary screen, TEAD-YAP interaction inhibitor project, luminescence, HEK-TIYL cells. inhibition, % at 9.12 µM. actives 1.4% (n = 640,000). TEAD-Gal4/YAP UAS-luciferase luminescence; in the data active = inhibition above about 32%
GPR151 confirm: GPR151 activators, triplicate retest, confirmation, cell-based, PathHunter beta-arrestin, luminescence; shares compounds with GPR151 ag; GPR151 PathHunter beta-arrestin cells, 90 min; % of EA-reagent control over plate median; activation, % at 11.2 µM; 6,700 tested, under 10 active;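 active = mean percent activation across replicates above the confirmation screen cutoff of 4.91%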
GPR119 counter: GPR119 activators in beta-arrestin cells, counter-screen for GPR151 activator project, cell-based, PathHunter beta-arrestin, luminescence, triplicate | shares compounds with GPR151 ag | 90 min; 0 = compound-well median, 100 = enzyme-acceptor control | activation, % at 11.2 µM | actives 0.3% (n = 6,700) | AID 1508611, 2020;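 active = mean percent activation in the counterscreen above 29.09%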;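 also: counterscreen on off-target GPR119 to flag nonselective hits from the GPR151 activator screen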
Target sequence (Q8TDV5 whole entry, looked up): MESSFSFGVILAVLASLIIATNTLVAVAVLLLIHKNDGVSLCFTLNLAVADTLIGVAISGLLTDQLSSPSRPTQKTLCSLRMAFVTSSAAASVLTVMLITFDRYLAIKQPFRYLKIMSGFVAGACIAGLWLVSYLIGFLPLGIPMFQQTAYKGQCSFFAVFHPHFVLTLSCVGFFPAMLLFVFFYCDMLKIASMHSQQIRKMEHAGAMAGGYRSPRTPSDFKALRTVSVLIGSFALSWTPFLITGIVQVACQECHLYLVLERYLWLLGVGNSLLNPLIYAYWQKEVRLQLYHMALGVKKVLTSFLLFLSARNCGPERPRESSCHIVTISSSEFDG
A number is an active result; . = inactive; / = no result given. This is a sample that favours compounds with a hit; in the whole collection about 3.4% have one here.

SMILES	MITF primary	FBW7 act	GPR151 ag	TEAD-YAP block	GPR151 confirm	GPR119 counter
Cc1cc2ccccc2n1CCNC(=O)c1ccc(Br)cc1	.	.	5.0	.	.	.
COc1ccc(O)c(C2NC(C)(C(=O)O)C3C(=O)N(c4ccccc4OC)C(=O)C23)c1 (configuration not stated)	.	.	5.1	.	.	.
c1c2c(cc3c1OCCO3)C1CN(C2)Cc2cc3c(cc21)OCCO3	.	.	7.4	.	.	.
CCC(=O)NC(c1cccs1)c1ccc2ccccc2c1O (configuration not stated)	.	.	.	.	/	/
COc1ccc(CNC(=O)c2sc3nc(-c4cccs4)ccc3c2N)cc1	.	.	.	.	/	/
COc1ccc(C(=O)Nc2cccc(C(=O)N3CCCC3)c2)cc1	.	.	39	.	.	.
CC1(C)CC(=O)C2=C(C1)Nc1cc(C(=O)c3ccccc3)ccc1N1C(=O)c3ccccc3C21 (configuration not stated)	.	.	5.1	.	.	.
CC(=O)c1cccc(-c2nc(NC3CC3)c3ncn(C4CCCCC4)c3n2)c1	.	.	9.4	.	.	.
CC(C)(C)c1nn2cnnc2n(/N=C/c2ccccc2O)c1=O	.	.	5.9	.	.	.
CC1CN(C(=O)c2ccccc2C(F)(F)F)CC(C)O1 (configuration not stated)	.	.	8.0	.	.	.
COc1ccc2c(-c3csc(N)n3)c[nH]c2c1	.	.	8.4	.	.	.
COc1cc(Br)c(/C=C2\C(=O)N(c3ccccc3)N=C2C)cc1OC	.	.	.	.	/	/
O=C(c1ccsc1)N1CCc2ccc(NC(=O)C3(c4ccccc4)CC3)cc2C1	.	.	5.9	.	.	.
O=C(CN1C(=O)C(c2ccccc2)=NC12CCCCC2)Nc1ccc(F)c(F)c1	.	.	.	.	/	/
COc1ccc(S(=O)(=O)NCC(c2ccco2)N(C)C)cc1F (configuration not stated)	.	.	6.5	.	.	.
O=C1CCCN1CCCNc1nc(NCc2cccc(C(F)(F)F)c2)c2ncn(C3CCCCC3)c2n1	.	.	5.9	.	.	.
CCOC(=O)c1c(NC(=O)CSc2n[nH]c(N)n2)sc(C(C)=O)c1C	.	.	13	.	.	.
O=C(/C=C/c1cc([N+](=O)[O-])ccc1O)Nc1cccc(Br)c1	.	.	5.6	.	.	.
COc1ccc(OCCOCCN2CCN(C)CC2)cc1	.	.	.	.	/	/
CCC(c1nnnn1C(C)C)N1CCN(c2ccc(F)cc2)CC1 (configuration not stated)	.	.	.	.	/	/
Cc1ccc(NC(=O)N2CCC(C(=O)NC3CCCC3)CC2)cc1	.	.	.	.	/	/
O=S(=O)(NCc1csc(-c2cccnc2)n1)c1ccc(Br)cc1	.	.	5.6	.	.	.
O=C(O)c1ccc(S(=O)(=O)c2ccc3c(c2)C(=O)N(c2ccccn2)C3=O)cc1	.	.	.	.	/	/
COCCN(Cc1cccc(Cl)c1)C(=O)c1nc2ccc(-c3cn[nH]c3)cc2s1	.	.	6.2	.	.	.
O=[N+]([O-])c1ccc(N/N=C/c2cccc(O)c2O)c(S(=O)(=O)N2CCOCC2)c1	.	.	.	.	/	/
SMILES	MITF primary	FBW7 act	GPR151 ag	TEAD-YAP block	GPR151 confirm	GPR119 counter
CCOC(=O)c1cccc(NC(=O)c2ccccc2OCC)c1	.	.	5.5	.	.	.
COc1ccc(N2CCN(c3ncnc4sc(C(=O)Nc5ccc(C)c(F)c5)c(C)c34)CC2)cc1	.	.	.	.	/	/
FC(F)(F)c1cc(-c2cnn3c(NC4CCCNC4)ccnc23)cc(C(F)(F)F)c1 (configuration not stated)	.	.	.	.	/	/
Cc1ccc2nc(CN3CCCCC3c3nccs3)nc(N)c2c1 (configuration not stated)	.	.	.	.	/	/
COc1ccccc1-n1c(O)cnc1Nc1nc(C)cc(C)n1	.	.	.	.	/	/
CC(C)(C)c1ccc(C(=O)N/N=C/c2ccc(O)c([N+](=O)[O-])c2)cc1	.	.	5.1	.	.	.
O=C(Nc1cc([N+](=O)[O-])ccc1Cl)c1cc2ccccc2o1	.	.	.	.	/	/
Oc1ccc(/C=N/Nc2ccc3ccccc3c2)c(O)c1O	.	.	.	.	/	/
O=c1c2ccccc2nc(SCc2c(F)cccc2Cl)n1C1CC1	.	.	5.1	.	.	.
COc1ccc(CCN2C(=O)CC(C(=O)Nc3ccc(Cl)cc3)SC2=Nc2ccc(F)cc2)cc1OC (configuration not stated)	.	.	5.4	.	.	.
O=C1C(=O)N(c2nc3ccccc3s2)C(c2ccc(O)cc2)/C1=C(\O)c1ccccc1 (configuration not stated)	.	.	.	.	/	/
Cn1c(=O)c2ccccc2n(C)c1=S	.	.	5.6	.	.	.
CCOc1ccc(NC(=O)CSc2cc(=O)n(C)c3ccccc23)cc1	.	.	.	.	/	/
CCNC(=O)N1CCN(Cc2nc3ccccc3[nH]2)CC1	.	.	.	.	/	/
CC(C)C1=CC(=Nc2ccc(S(N)(=O)=O)cc2)C=C(C(C)C)C1=O	.	.	14	.	.	.
Clc1ccc(Cl)c(N=c2scc(-c3ccccc3)n2-c2ccccc2)c1	.	.	.	.	/	/
COC(=O)N/N=C\c1ccc(OC(=O)c2ccco2)cc1	.	.	.	.	/	/
OC1CCC(Nc2nccc(NCc3ccccc3)n2)CC1 (configuration not stated)	.	.	.	.	/	/
CCOc1ccccc1NC(=O)CSC1CC(=O)N(c2ccc(C)cc2C)C1=O (configuration not stated)	.	.	.	.	/	/
CC1CC(C)CN(c2ccc(N3C(=O)CC(C)C3=O)cc2[N+](=O)[O-])C1 (configuration not stated)	.	.	6.5	.	.	.
CC(=O)Cn1c(=O)c2c(nc3n(-c4ccccc4C)c(C)c(C)n23)n(C)c1=O	.	.	5.5	.	.	.

High-throughput results: PubChem, The Scripps Research Institute Molecular Screening Center
